# From the supplement of paper PMC11732987, “Enantioselective OTUD7B fragment discovery through chemoproteomics screening and high-throughput optimisation” (Communications Chemistry, 2025)
# Values without a mark were called inactive.
# How the values were obtained:
# Assay in all cases: log2 ratio of Biotin-Ahx-Ub-VS probe labelling (fragment/DMSO); higher = less target engagement (more negative = stronger competition), active = hit call of the paper (q ≤ 0.05, log2 ratio ≤ -1)
# Details in all cases: compound concentration: 200 uM; treatment time: 3 h
# USP19 = molecular target: T1, USP19 (UniProt O94966)
# T1 sequence (whole entry): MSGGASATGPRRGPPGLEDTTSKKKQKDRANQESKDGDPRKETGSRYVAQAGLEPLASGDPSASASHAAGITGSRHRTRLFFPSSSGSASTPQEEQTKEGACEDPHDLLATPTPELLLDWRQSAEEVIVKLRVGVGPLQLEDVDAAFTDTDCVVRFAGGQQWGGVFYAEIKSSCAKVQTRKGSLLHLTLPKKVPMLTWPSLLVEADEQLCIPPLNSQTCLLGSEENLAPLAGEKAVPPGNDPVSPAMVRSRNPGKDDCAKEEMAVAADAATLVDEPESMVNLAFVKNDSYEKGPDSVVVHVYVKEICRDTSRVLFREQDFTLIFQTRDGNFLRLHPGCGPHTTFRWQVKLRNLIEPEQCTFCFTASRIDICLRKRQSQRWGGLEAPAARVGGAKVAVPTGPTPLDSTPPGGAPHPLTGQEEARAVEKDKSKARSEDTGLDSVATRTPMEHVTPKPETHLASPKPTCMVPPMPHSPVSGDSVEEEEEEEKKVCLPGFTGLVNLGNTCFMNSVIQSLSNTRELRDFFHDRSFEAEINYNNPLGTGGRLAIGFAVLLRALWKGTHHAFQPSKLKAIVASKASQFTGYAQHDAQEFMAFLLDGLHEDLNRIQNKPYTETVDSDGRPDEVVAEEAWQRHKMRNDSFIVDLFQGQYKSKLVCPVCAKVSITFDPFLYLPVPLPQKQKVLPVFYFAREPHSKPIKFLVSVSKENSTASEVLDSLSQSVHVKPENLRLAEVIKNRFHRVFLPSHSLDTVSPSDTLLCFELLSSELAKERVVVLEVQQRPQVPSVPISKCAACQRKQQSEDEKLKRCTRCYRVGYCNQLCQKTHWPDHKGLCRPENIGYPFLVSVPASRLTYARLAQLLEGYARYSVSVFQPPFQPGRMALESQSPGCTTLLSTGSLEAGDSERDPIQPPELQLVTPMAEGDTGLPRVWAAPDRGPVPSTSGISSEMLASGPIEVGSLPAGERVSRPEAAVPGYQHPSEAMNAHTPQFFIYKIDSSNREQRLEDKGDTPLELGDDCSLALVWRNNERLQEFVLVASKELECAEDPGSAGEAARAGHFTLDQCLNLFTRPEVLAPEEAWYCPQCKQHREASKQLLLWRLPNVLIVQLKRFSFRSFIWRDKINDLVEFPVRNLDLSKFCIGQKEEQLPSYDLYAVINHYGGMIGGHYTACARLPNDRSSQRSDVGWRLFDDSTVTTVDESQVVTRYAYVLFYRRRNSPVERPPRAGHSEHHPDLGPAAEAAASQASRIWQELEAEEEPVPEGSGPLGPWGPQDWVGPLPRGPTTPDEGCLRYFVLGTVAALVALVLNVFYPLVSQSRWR
# Procedure, shortened: (§1)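 HEK293T lysate (495 µg per sample, in Tris/CHAPS/IGEPAL buffer with protease inhibitors) was treated in triplicate with fragment at 200 µM or with DMSO for 3 h. It was then treated with Biotin-Ahx-Ub-VS (0.5 µM final) for 1 h. Labelled DUBs were NeutrAvidin-enriched, digested with LysC and trypsin, and run by diaPASEF LC-MS/MS. Spectronaut label-free quantities were global-median-normalised. Values are average log2 ratios fragment/DMSO by unpaired t-test, using proteins with ≥2 unique peptides.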
# USP22 = molecular target: T2, USP22 (UniProt Q9UPT9)
# T2 sequence (whole entry): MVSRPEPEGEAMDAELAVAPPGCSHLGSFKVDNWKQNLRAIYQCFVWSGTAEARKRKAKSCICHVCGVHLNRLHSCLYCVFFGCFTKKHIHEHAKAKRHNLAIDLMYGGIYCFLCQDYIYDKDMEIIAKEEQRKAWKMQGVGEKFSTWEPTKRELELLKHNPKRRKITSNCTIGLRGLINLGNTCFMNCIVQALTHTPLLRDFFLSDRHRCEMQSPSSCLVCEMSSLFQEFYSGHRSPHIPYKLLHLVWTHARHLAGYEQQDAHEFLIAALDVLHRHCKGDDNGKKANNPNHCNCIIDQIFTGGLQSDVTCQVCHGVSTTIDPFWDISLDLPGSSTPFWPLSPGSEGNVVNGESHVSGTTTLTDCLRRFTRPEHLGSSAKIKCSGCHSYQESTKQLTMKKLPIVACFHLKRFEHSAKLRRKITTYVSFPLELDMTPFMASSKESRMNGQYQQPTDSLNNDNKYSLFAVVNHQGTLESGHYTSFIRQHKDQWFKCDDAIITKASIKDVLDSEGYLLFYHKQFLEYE
# Procedure, shortened: as §1
# USP24 = USP24 (UniProt Q9UPU5)
# Procedure, shortened: as §1
# USP25 = molecular target: T3, USP25 (UniProt Q9UHP3)
# T3 sequence (whole entry): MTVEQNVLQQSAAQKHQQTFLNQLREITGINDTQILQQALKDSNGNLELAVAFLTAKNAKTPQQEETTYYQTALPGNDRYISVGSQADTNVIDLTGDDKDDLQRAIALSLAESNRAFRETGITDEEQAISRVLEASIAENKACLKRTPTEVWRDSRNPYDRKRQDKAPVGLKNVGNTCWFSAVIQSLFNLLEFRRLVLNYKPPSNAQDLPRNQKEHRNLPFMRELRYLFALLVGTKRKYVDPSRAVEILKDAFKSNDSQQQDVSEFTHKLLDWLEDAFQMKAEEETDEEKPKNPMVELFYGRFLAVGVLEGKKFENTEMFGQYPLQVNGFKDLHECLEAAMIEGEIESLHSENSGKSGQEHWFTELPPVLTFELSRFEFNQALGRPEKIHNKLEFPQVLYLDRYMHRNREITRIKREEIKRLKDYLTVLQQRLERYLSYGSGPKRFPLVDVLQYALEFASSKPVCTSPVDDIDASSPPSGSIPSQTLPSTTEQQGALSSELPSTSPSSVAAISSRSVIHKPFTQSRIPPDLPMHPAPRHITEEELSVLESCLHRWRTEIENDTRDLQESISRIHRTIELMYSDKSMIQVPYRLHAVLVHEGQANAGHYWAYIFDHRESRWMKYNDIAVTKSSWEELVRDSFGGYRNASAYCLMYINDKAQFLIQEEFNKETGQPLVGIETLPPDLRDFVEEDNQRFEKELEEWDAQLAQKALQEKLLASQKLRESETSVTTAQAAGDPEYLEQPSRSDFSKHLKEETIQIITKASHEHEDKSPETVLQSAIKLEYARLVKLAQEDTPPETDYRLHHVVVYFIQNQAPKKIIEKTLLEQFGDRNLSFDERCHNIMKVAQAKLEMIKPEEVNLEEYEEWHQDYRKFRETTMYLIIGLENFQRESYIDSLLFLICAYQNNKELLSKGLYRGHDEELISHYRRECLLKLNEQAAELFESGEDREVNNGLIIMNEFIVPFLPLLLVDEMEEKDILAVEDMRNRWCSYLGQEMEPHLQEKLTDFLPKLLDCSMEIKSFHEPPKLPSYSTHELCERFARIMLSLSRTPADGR
# Procedure, shortened: as §1
# USP28 = molecular target: T4, USP28 (UniProt Q96RU2)
# T4 sequence (whole entry): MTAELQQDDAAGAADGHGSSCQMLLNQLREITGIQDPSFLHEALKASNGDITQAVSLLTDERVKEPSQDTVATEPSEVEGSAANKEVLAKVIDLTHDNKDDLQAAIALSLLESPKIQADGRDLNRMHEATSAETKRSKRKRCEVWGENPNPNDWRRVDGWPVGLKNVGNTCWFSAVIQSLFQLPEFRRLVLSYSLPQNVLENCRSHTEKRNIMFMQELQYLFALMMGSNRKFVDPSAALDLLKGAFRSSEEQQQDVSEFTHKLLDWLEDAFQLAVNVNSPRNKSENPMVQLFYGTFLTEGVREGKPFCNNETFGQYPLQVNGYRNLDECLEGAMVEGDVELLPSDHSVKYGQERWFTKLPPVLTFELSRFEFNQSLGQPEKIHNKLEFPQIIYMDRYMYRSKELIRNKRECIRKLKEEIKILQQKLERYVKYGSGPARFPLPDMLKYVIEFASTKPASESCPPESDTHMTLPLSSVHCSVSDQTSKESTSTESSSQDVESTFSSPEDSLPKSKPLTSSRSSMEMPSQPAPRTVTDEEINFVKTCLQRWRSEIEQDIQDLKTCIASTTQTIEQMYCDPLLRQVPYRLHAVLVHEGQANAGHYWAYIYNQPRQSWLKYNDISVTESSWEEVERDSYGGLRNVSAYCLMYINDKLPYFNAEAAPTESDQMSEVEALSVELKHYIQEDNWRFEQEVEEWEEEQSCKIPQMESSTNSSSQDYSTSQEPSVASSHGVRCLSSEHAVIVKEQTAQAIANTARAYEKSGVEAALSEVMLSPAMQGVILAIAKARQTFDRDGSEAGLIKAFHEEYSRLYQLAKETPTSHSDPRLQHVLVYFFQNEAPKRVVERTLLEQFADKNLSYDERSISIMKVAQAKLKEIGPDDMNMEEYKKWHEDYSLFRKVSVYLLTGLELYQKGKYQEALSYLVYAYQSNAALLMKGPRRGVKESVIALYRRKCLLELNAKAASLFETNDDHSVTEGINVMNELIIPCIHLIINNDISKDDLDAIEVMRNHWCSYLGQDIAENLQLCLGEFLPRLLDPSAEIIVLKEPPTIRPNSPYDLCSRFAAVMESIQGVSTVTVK
# Procedure, shortened: as §1
# Sequence of USP24 (Q9UPU5 whole entry): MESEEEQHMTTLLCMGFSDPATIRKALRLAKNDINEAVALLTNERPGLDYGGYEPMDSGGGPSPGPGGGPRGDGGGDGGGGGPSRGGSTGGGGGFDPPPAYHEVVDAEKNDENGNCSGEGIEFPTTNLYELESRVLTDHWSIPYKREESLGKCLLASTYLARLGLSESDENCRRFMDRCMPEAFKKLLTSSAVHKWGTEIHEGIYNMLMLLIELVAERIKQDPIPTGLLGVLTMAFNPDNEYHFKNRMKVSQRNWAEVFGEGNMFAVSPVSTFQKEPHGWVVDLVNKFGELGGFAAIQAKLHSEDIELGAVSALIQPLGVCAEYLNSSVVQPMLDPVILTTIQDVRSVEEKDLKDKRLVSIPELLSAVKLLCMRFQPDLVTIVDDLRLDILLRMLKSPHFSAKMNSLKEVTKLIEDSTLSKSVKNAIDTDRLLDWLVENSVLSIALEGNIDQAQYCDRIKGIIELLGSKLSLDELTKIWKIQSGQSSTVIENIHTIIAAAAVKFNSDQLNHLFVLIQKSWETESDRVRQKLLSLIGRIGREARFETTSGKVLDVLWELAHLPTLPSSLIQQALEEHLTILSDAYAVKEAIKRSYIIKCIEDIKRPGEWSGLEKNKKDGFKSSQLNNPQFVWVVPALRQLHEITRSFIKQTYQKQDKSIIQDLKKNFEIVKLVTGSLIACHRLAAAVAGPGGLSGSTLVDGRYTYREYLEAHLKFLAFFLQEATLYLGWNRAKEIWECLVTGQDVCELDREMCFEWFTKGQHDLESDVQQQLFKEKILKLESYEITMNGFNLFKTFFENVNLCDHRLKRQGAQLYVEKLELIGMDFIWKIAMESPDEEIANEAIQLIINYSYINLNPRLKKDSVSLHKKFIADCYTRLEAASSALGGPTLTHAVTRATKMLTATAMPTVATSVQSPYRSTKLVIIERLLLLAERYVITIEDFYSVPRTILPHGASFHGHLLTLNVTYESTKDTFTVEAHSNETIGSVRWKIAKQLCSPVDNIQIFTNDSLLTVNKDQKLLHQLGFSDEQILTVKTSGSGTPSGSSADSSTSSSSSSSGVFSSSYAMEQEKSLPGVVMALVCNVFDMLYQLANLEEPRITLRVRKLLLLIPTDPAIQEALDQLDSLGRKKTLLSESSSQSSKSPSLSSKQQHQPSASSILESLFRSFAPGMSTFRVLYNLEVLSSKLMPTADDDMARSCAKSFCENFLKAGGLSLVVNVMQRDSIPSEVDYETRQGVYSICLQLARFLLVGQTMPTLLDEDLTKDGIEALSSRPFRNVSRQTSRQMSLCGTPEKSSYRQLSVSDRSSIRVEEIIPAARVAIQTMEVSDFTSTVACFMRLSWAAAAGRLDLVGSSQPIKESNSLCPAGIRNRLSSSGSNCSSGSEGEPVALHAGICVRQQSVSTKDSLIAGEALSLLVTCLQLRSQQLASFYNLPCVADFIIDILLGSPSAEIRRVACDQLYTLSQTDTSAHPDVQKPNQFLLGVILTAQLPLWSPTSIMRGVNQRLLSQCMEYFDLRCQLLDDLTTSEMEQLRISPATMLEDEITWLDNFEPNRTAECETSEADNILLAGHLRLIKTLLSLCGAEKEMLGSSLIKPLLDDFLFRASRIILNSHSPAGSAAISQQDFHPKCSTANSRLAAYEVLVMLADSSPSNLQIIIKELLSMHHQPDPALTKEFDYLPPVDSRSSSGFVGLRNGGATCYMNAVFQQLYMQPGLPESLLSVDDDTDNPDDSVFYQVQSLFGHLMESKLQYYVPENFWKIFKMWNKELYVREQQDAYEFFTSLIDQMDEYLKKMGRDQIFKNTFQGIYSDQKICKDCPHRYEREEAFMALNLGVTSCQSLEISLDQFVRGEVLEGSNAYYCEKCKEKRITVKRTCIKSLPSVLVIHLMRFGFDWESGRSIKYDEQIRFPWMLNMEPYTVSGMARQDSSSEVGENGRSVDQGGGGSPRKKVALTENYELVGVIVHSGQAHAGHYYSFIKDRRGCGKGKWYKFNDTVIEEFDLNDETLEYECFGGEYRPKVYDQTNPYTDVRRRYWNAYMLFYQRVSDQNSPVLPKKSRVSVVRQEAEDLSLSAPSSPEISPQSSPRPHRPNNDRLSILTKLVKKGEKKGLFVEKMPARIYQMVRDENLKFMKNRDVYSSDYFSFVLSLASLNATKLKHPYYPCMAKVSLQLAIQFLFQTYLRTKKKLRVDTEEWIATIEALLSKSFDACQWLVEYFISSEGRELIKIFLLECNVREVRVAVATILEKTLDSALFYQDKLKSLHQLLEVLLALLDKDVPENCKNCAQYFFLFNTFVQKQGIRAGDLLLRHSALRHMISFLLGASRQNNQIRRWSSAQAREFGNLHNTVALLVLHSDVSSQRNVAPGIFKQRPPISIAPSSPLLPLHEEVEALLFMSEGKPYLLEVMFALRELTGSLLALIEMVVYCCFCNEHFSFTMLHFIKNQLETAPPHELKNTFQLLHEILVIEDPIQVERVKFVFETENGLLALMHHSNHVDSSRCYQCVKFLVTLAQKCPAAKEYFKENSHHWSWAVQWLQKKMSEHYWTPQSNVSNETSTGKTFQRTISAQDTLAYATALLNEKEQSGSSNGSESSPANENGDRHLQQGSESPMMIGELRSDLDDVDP
smiles,measurement,setting,value
N#Cc1ccccc1N1CCN(C(=O)CCl)CC1,log2 ratio of Biotin-Ahx-Ub-VS probe labelling,USP19,-0.813
same,log2 ratio of Biotin-Ahx-Ub-VS probe labelling,USP22,0.0569
same,log2 ratio of Biotin-Ahx-Ub-VS probe labelling,USP24,-1.15 (active)
same,log2 ratio of Biotin-Ahx-Ub-VS probe labelling,USP25,-0.657
same,log2 ratio of Biotin-Ahx-Ub-VS probe labelling,USP28,-1.05
